Among the data in ChEMBL document CHEMBL1961873, “Compounds: GSK PKIS; Assays: Nanosyn kinase panel” (2012) are inhibition values, retold here.

The target in assay [1] is Glycogen synthase kinase-3 beta (Homo sapiens) (UniProt P49841). The conditions noted are these: at 1 µM.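 Further: reported values are mean percent inhibition of GSK3B.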
In assay [2] the target is Homeodomain-interacting protein kinase 1 (Homo sapiens) (UniProt Q86Z02). As to conditions: at 0.1 µM.
The target is the same in assay [3]. The conditions noted are these: at 1 µM.
For assay [4], the target named is T1, Homeodomain-interacting protein kinase 4 (Homo sapiens) (UniProt Q8NE63).
T1 sequence (whole entry): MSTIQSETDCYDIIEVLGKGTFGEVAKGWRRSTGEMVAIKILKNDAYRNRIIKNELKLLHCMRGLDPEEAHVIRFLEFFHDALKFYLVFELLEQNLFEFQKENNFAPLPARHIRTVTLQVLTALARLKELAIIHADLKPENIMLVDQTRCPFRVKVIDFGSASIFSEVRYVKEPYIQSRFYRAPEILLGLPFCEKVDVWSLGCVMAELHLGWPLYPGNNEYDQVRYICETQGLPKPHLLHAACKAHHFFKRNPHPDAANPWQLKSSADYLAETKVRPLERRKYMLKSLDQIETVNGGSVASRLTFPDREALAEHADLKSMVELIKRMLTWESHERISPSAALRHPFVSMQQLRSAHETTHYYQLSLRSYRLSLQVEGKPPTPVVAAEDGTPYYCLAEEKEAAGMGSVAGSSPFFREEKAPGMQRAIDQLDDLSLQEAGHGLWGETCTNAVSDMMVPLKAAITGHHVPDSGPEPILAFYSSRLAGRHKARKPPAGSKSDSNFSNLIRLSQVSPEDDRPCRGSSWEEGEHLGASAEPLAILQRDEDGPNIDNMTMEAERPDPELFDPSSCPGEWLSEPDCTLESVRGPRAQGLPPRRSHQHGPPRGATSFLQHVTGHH
The conditions noted are these: at 0.1 µM.

Assay [5] concerns the target T1, Homeodomain-interacting protein kinase 4 (Homo sapiens). As to conditions: at 1 µM.
Assay [6] concerns the target Mitogen-activated protein kinase 9 (Homo sapiens) (UniProt P45984). As to conditions: at 0.1 µM.
Assay [7] has the same target. As to conditions: at 1 µM.
Assay [8] deals with Mitogen-activated protein kinase 1 (Homo sapiens) (UniProt P28482). As to conditions: at 0.1 µM.
The target is the same in assay [9]. The conditions noted are these: at 1 µM.
The target in assay [10] is Mitogen-activated protein kinase 3 (Homo sapiens) (UniProt P27361). The conditions noted are these: at 0.1 µM.
For assay [11] the target is unchanged. As to conditions: at 1 µM.
The target of assay [12] is SRSF protein kinase 3 (Homo sapiens) (UniProt Q9UPE1). As to conditions: at 0.1 µM.
Assay [13] has the same target. As to conditions: at 1 µM.
For assay [14], the target named is Mitogen-activated protein kinase 14 (Homo sapiens) (UniProt Q16539). As to conditions: at 0.1 µM.
The target is the same in assay [15]. As to conditions: at 1 µM.
Assay [16] concerns the target Mitogen-activated protein kinase 11 (Homo sapiens) (UniProt Q15759). As to conditions: at 0.1 µM.
Assay [17] shares this target. The conditions noted are these: at 1 µM.
Assay [18] concerns the target T2, Mitogen-activated protein kinase 13 (Homo sapiens) (UniProt O15264).
T2 sequence (whole entry): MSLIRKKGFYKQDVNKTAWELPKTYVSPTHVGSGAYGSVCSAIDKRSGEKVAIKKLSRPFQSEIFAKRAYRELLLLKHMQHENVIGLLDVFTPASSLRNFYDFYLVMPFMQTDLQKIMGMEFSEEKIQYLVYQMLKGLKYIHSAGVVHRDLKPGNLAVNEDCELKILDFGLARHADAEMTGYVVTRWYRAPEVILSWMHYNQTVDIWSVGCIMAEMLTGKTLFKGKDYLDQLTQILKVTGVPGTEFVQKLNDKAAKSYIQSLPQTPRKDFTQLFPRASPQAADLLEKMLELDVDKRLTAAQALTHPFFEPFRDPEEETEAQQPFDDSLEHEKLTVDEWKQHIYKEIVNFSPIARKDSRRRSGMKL
As to conditions: at 0.1 µM.

Assay [19] addresses T2, Mitogen-activated protein kinase 13 (Homo sapiens). The conditions noted are these: at 1 µM.
The target in assay [20] is T3, Mitogen-activated protein kinase 12 (Homo sapiens) (UniProt P53778).
T3 sequence (whole entry): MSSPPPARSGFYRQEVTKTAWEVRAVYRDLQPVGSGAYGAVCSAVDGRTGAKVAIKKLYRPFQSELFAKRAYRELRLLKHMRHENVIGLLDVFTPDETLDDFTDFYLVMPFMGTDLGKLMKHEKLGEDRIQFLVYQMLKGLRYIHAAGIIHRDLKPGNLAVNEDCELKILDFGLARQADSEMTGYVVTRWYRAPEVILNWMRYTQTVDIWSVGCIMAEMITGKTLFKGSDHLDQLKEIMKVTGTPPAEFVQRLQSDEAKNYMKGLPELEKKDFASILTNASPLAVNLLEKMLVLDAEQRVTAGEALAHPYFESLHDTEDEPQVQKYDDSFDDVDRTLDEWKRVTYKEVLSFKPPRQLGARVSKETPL
The conditions noted are these: at 0.1 µM.

The structures appear in SMILES notation.

Sequence of SRSF protein kinase 3 (Homo sapiens) (Q9UPE1 whole entry): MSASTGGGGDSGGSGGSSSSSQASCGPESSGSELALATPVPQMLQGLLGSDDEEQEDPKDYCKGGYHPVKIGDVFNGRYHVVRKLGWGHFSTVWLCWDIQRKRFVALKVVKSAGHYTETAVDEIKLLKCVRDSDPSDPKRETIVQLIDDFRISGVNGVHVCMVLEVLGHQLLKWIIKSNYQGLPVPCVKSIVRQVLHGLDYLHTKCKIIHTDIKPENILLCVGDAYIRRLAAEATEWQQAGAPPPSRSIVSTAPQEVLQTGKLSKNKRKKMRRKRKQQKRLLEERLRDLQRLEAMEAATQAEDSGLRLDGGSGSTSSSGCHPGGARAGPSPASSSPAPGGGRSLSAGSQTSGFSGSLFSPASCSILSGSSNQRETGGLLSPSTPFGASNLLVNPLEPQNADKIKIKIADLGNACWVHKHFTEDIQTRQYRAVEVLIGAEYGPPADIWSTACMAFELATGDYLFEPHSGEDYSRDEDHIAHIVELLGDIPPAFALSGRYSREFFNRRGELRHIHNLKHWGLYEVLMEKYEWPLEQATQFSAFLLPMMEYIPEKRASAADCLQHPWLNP
Sequence of Glycogen synthase kinase-3 beta (Homo sapiens) (P49841 whole entry, looked up): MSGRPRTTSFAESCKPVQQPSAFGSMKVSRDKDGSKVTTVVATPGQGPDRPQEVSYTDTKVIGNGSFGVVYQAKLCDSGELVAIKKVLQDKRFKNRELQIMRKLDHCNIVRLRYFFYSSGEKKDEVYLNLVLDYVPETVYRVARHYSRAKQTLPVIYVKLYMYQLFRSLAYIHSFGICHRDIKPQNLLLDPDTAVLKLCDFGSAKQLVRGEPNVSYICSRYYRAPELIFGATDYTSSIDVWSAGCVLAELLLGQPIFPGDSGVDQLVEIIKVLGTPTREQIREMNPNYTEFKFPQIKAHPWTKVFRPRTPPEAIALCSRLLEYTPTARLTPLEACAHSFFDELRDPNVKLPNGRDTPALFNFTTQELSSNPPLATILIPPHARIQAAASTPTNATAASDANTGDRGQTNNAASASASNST
Sequence of Mitogen-activated protein kinase 14 (Homo sapiens) (Q16539 whole entry): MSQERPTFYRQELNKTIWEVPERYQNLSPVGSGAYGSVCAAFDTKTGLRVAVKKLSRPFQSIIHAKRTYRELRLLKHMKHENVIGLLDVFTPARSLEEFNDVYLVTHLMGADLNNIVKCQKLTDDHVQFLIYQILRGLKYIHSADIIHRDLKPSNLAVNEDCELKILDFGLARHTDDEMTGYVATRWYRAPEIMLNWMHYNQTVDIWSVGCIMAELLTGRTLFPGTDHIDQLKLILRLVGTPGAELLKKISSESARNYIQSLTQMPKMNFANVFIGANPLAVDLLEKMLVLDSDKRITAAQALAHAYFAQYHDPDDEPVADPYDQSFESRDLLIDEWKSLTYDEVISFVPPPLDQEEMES
Sequence of Homeodomain-interacting protein kinase 1 (Homo sapiens) (Q86Z02 whole entry, looked up): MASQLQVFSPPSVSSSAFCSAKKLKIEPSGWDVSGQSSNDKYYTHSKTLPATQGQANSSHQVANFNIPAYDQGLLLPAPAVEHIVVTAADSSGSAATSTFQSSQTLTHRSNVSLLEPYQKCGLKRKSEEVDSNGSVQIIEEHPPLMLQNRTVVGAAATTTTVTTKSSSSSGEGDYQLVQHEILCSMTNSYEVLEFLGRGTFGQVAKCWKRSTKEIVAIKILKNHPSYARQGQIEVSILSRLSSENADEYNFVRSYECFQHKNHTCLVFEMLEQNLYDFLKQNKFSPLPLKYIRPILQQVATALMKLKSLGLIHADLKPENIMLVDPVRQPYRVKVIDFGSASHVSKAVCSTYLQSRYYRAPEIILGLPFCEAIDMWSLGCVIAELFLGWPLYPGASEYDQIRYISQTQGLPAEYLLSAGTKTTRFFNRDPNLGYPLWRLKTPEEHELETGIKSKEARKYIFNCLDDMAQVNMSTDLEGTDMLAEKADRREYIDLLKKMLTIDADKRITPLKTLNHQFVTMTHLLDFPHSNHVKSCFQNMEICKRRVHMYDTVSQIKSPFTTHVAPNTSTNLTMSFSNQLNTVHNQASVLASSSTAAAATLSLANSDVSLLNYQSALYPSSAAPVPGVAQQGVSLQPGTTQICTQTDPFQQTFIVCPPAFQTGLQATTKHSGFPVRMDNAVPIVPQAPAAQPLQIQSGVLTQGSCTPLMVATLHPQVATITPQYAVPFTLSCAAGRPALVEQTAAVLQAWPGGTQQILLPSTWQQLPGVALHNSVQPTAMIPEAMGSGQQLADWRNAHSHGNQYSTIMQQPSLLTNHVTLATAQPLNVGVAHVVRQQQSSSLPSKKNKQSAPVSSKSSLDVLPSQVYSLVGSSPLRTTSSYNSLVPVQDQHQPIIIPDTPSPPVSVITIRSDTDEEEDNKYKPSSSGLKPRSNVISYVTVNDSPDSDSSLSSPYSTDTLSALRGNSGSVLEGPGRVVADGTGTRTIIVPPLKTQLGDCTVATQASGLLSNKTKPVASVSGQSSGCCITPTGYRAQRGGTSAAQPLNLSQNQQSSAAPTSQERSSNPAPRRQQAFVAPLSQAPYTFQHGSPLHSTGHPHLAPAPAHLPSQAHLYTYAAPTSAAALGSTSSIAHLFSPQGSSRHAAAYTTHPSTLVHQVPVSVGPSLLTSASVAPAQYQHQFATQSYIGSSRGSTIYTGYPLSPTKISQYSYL
Sequence of Mitogen-activated protein kinase 1 (Homo sapiens) (P28482 whole entry): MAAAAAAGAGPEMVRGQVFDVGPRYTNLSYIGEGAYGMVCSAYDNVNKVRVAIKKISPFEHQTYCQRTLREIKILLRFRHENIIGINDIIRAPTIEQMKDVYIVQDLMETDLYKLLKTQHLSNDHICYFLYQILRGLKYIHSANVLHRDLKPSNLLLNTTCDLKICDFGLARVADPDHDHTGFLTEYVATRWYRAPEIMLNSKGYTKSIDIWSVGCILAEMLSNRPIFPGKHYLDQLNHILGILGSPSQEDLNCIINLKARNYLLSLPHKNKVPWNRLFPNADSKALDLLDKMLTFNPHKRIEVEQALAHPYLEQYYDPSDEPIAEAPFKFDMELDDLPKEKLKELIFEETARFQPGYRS
Sequence of Mitogen-activated protein kinase 9 (Homo sapiens) (P45984 whole entry, looked up): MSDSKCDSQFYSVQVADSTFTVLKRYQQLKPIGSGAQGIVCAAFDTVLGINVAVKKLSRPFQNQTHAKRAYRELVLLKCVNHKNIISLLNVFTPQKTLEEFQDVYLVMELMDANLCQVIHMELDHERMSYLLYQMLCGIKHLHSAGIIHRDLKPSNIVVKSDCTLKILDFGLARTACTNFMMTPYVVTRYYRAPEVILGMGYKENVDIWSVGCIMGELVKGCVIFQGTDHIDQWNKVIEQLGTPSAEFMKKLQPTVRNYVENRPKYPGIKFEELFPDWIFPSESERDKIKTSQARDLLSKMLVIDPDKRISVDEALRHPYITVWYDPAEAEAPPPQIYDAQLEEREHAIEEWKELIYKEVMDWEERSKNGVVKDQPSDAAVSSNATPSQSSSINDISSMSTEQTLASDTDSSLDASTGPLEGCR
Sequence of Mitogen-activated protein kinase 11 (Homo sapiens) (Q15759 whole entry): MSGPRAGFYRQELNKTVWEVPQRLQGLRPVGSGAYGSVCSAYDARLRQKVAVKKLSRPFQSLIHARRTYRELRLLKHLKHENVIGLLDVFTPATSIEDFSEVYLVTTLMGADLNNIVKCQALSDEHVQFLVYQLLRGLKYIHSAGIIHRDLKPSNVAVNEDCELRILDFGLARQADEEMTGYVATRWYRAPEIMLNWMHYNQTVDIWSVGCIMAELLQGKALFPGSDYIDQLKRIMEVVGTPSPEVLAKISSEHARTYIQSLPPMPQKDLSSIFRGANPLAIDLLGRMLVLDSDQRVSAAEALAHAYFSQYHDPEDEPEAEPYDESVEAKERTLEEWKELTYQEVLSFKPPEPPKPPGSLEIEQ
Sequence of Mitogen-activated protein kinase 3 (Homo sapiens) (P27361 whole entry): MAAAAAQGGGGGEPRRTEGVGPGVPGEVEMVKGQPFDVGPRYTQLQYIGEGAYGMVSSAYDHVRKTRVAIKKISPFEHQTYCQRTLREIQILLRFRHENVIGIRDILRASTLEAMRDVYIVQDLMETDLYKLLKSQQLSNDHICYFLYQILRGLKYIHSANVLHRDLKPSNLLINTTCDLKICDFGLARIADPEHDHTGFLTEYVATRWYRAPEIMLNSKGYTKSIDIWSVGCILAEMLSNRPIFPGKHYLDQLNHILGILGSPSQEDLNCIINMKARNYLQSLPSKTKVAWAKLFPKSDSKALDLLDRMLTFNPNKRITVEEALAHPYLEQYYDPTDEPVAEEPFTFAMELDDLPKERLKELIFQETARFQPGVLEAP

Regarding `NCc1ccc(-n2c(-c3nonc3N)nc3cnccc32)cc1`, the inhibition in assay [1] is 60.1%; in assay [2] it was 1.51%; in assay [3], 9.18%; in assay [4], 0.98%; in assay [5], 5.32%; in assay [6], 7.98%. Moreover, the inhibition was 6.05% in [7]; 6.45% in [8]; 8.32% in assay [9]; 4.41% in assay [10]; 5.64% in [11]; -0.85% in assay [12]. Moreover, the inhibition in assay [13] was -1.47%; in [14], 4.72%; in assay [15], 10%; in assay [16], 5.07%; in [17] it was 11%; in [18], 2.2%. Besides, the inhibition in assay [19] was 7.37%; in [20], 3.52%.

For the compound `NS(=O)(=O)c1ccc(N/N=C2\C(=O)Nc3ccc(C(=O)NCCCn4ccnc4)cc32)cc1`, the inhibition came to 77.7% in [1]; 4.8% in assay [2]; 34.3% in assay [3]; 3.92% in [4]; 17.6% in assay [5]; 6.1% in assay [6]. Further, the inhibition is 10.9% in [7]; 9.89% in assay [8]; 38.5% in assay [9]; 5.16% in assay [10]; 15.9% in [11]; -1.4% in assay [12]. Also, the inhibition in assay [13] was 0.48%; in assay [14], 1.52%; in assay [15], 7.84%; in assay [16], 5.07%; in [17], 9.47%; in assay [18] it was 1.23%. For the same compound, the inhibition in assay [19] turned out to be 6.17%; in assay [20] it was 2.29%.

For the compound `CN1CCN(CCCNc2nc3ccc(Oc4ccc(NC(=O)Nc5cc(C(F)(F)F)ccc5F)cc4)cc3[nH]2)CC1`, the inhibition in [1] is -1.5%; in assay [2], -6.94%; in assay [3] it was -3.43%; in assay [4] it was 6.45%; in assay [5] it was 40.6%; in assay [6], 3.11%. In addition, the inhibition in assay [7] came out at 8.71%; in assay [8], 1.47%; in assay [9], 0.12%; in [10], 1.55%; in [11], 0.83%; in [12], 2.09%. For the same compound, the inhibition in assay [13] was 4.1%; in assay [14], 8.14%; in [15], 51.8%; in assay [16], 5.1%; in [17], 22.1%; in [18], 0.46%. Besides, the values for the inhibition in assay [19] and in assay [20] were 1.31% and -0.38%, respectively.

For `CN(C)CCCNc1nccc(-c2c(-c3ccc(F)cc3)nn3cc(C(F)(F)F)ccc23)n1`, the inhibition in assay [1] was 7.7%; in assay [2], -4.22%; in assay [3], 1.54%; in assay [4], 4.04%; in assay [5] it was 8.4%; in assay [6] it was 2.73%. The inhibition came out at 11% in assay [7]; 1.62% in [8]; 2.71% in [9]; 2.96% in assay [10]; 2.96% in assay [11]; 2.1% in assay [12]. The inhibition came out at 6.95% in assay [13]; 17.8% in assay [14]; 67.8% in [15]; 5.1% in [16]; 17.9% in assay [17]; 1.74% in [18]. Moreover, the figures for the inhibition in assay [19] and in assay [20] were 5.4% and 0.47%, respectively.

Turning to `CN(c1ccc(NC(=O)Nc2c(Cl)cccc2Cl)cc1)c1ccnc(Nc2cccc(CS(C)(=O)=O)c2)n1`, the inhibition was found to be 9.63% in assay [1]; 2.01% in assay [2]; 5.39% in [3]; 7.1% in assay [4]; 18.4% in assay [5]; 5.56% in [6]. Moreover, the inhibition in assay [7] came out at 8.85%; in assay [8], 3.03%; in [9], 2.83%; in [10], 2.56%; in assay [11], 4.66%; in assay [12], 0.97%. The inhibition was determined as 2.4% in assay [13]; 2.39% in [14]; 3.34% in [15]; 1.5% in [16]; 4.6% in assay [17]; 1.53% in [18]. Also, the inhibition in assay [19] was 1.46%; in [20], -0.44%.

`O=C1Nc2ccccc2/C1=C/Nc1ccc(-n2cncn2)cc1`: the inhibition was determined as 25.4% in [1]; 2.9% in assay [2]; 5.5% in assay [3]; 0.86% in [4]; 3.17% in assay [5]; 5.47% in [6]. Also, the inhibition is 12.1% in [7]; 6.04% in assay [8]; 6.4% in [9]; 93.3% in [10]; 6.36% in assay [11]; -3.04% in assay [12]. Also, the inhibition in assay [13] was -0.36%; in [14], 2.12%; in [15], 6.86%; in assay [16], 5.3%; in [17], 8.05%; in [18] it was 2.33%. Moreover, the values for the inhibition in [19] and in assay [20] were 5.56% and 2.03%, respectively.

What is called inhibition is the relative decrease from the control value, in per cent.
